# Unmarked numbers belong to inactive results. Results filed as inconclusive are left out. Where a call stands in place of a potency, no number is given. Activity calls are given as the source filed them. Unless noted, calls follow the shape of the dose curve; as a rule, active = well fitted curve in the direction sought with a large enough effect; inconclusive = small, poorly fitted or top-dose-only effect, or another doubt; inactive = no such curve, though single readings can be large; an effect the other way counts as inactive or inconclusive.
# Tests used:
# [1] = Natriuretic polypeptide receptor (hNpr1) antagonism - Pilot counterscreen GloSensor control cell line (AID 1347045; calls by dose curve; also: series mostly up to about 38 µM)
# How it was run: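 The SNP-driven cGMP luminescence signal (50 uM, 20 min, room temperature) was measured in GloSensor HEK293 control cells. Compounds were tested as a LOPAC titration series and preincubated for 30-50 min.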
# [2] = target: Atrial natriuretic peptide receptor 1 (Homo sapiens) (UniProt P16066); test: Natriuretic polypeptide receptor (hNpr1) antagonism - Pilot screen (AID 1347049; calls by dose curve;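 also: agonist-evoked cGMP luminescence read 20 min after hNppA addition; series mostly up to about 58 µM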)
# How it was run: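 cGMP-sensor HEK293/hNpr1 cells, 1500/well, plated overnight at 37C. 2% GloSensor reagent, 2 h RT. Compound (23 nL pin transfer) 30 min RT, baseline luminescence pre-read. 0.1 nM hNppA, 20 min RT, post-read.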
# [3] = target: Atrial natriuretic peptide receptor 2 (Homo sapiens) (UniProt P20594); test: Natriuretic polypeptide receptor (hNpr2) antagonism - Pilot subtype selectivity assay (AID 1347050; calls by dose curve)
# How it was run: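 Luminescence from a genetically encoded cGMP luciferase biosensor in hNpr2-expressing HEK293 cells is read before and 20 min after adding 1 nM hNppC. Test compounds, in interplate 1:5 titrations, are added 30-50 min ahead of the agonist.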
# [4] = NS1 protein of Zika virus - qHTS assay to identify small molecule inhibitors in human HEK 293 cells (AID 1347053); also: series mostly up to about 46 µM; nearly all actives have a fitted effect of over 55% in size
# How it was run: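 TR-FRET signal from two anti-ZIKV NS1 antibodies quantified NS1 in HEK 293 cells 24 h after MR766 infection at MOI = 0.5; compounds were added 1 h before virus. Uninfected cells and infected cells defined the NS1 normalization range.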
# [5] = target: T1, Tyrosine-protein phosphatase non-receptor type substrate 1 (Homo sapiens) + Leukocyte surface antigen CD47 (Homo sapiens) (UniProt P78324+Q08722); test: CD47-SIRPalpha protein protein interaction - LANCE assay qHTS validation (AID 1347057; active = well fitted curve in the direction sought with a large enough effect in the signal ratio, with a control signal flat, not every such curve was filed as active; the % refers to the signal ratio; also: series mostly up to about 38 µM)
# How it was run: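 Inhibition of soluble CD47/SIRPalpha ectodomain association by titrated compounds, measured as 665/615 nm time-resolved FRET ratio after sequential 30 min room-temperature incubations.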
# [6] = target: T1, Tyrosine-protein phosphatase non-receptor type substrate 1 (Homo sapiens) + Leukocyte surface antigen CD47 (Homo sapiens); test: CD47-SIRPalpha protein protein interaction - HTRF assay qHTS validation (AID 1347058; active = well fitted curve in the direction sought with a large enough effect in the signal ratio, not every such curve was filed as active; the % refers to the signal ratio; also: series mostly up to about 38 µM)
# How it was run: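 Soluble extracellular domains (6His-CD47, Avi-tag-biotinylated SIRPalpha) in PBS pH 7.4 with 0.05% IGEPAL CA-630. Compounds were preincubated 30 min at RT with CD47 and anti-His-Eu, then SIRPalpha and SAV-XL665 were added. TR-FRET 665/615 ratio.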
# [7] = target: T1, Tyrosine-protein phosphatase non-receptor type substrate 1 (Homo sapiens) + Leukocyte surface antigen CD47 (Homo sapiens); test: CD47-SIRPalpha protein protein interaction - Alpha assay qHTS validation (AID 1347059);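 also: bead proximity luminescence from CD47 binding SIRPalpha after compound preincubation with SIRPalpha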
# How it was run: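 SIRPalpha-biotin 25 nM + cpd, 30 min RT, dark; add CD47-His 12.5 nM, 30 min; add Ni-NTA/SAV beads 10 ug/mL, 30 min; AlphaScreen. Buffer PBS pH 7.4 + 0.05% IGEPAL CA-630. Non-biotinylated SIRPalpha as control inhibitor.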
# [8] = target: Parathyroid hormone/parathyroid hormone-related peptide receptor (Homo sapiens) (UniProt Q03431); test: qHTS for PTHR1 Agonists: Optimization Screen against the NCGC LOPAC library (AID 1347079);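 also: GloSensor cAMP luminescence in HEK-293 GP2 cells expressing human PTHR1 with IBMX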
# How it was run: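 Signal increase flags agonism. GP2 cells, derived from HEK-293, express human PTHR1 and a GloSensor cAMP construct.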
# [9] = P-glycoprotein substrates identified in KB-8-5-11 adenocarcinoma cell line, qHTS therapeutic library screen (AID 1346987); also: nearly all actives have a fitted effect of over 65% in size; also: potency is read from the fitted curve at half-maximal effect
# How it was run: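 Human cervical adenocarcinoma KB-8-5-11 cells, selected in colchicine to over-express P-gp and assayed without it, were exposed for 72 h to titrated compounds. An ATP-based luminescent viability signal gave AC50.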
# [10] = qHTS of pediatric cancer cell lines to identify multiple opportunities for drug repurposing: Primary screen for TC32 cells (AID 1347089); also: nearly all actives have a fitted effect of over 60% in size
# How it was run: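 TC32 cells, 500-1,000/well in growth medium, compound-treated 48 h at 37 °C; viability from CellTiter-Glo luminescence. Primary screen: MIPE 11-point (0.78 nM–46 µM final), NPC 8-point (0.59 nM–46 µM final); confirmatory at 11-point dilutions.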
# [11] = qHTS of pediatric cancer cell lines to identify multiple opportunities for drug repurposing: Primary screen for DAOY cells (AID 1347090); also: nearly all actives have a fitted effect of over 55% in size; also: potency is read from the fitted curve at half-maximal effect
# How it was run: (§1)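 Viability measured as metabolically active cells via CellTiter-Glo luminescence following 48 hours of compound exposure, 11-point dilutions in confirmatory testing. 500-1,000 cells/well plated 5 hours before dosing; controls were DMSO and 2.3 µM bortezomib.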
# [12] = qHTS of pediatric cancer cell lines to identify multiple opportunities for drug repurposing: Primary screen for SJ-GBM2 cells (AID 1347091)
# How it was run: as §1
# [13] = qHTS of pediatric cancer cell lines to identify multiple opportunities for drug repurposing: Primary screen for SK-N-MC cells (AID 1347093); also: potency is read from the fitted curve at half-maximal effect
# How it was run: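 Metabolically active cells were quantified by ATP-dependent luminescence (CellTiter-Glo, 15 min at room temperature) following 48 h treatment. Cells had been plated at 500-1,000 per well and settled for 5 h beforehand.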
# [14] = qHTS of pediatric cancer cell lines to identify multiple opportunities for drug repurposing: Primary screen for BT-37 cells (AID 1347094); also: series mostly up to about 57 µM
# How it was run: (§2)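 Plated cells (500-1,000 per well, growth media) were allowed to settle for 5 hours, treated with compound dilutions for 48 hours, then lysed with CellTiter-Glo for 15 min at room temperature before luminescence reading.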
# [15] = qHTS of pediatric cancer cell lines to identify multiple opportunities for drug repurposing: Primary screen for NB-EBc1 cells (AID 1347095); also: potency is read from the fitted curve at half-maximal effect
# How it was run: as §2
# [16] = qHTS of pediatric cancer cell lines to identify multiple opportunities for drug repurposing: Primary screen for U-2 OS cells (AID 1347096); also: nearly all actives have a fitted effect of over 50% in size
# How it was run: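 Viability after 48 h compound treatment at 37C, 500-1,000 cells/well, read as ATP luminescence with CellTiter-Glo. Primary screens used 11-point (MIPE, 0.78 nM-46 µM) or 8-point (NPC, 0.59 nM-46 µM) final concentrations; follow-up screens used 11-point dilutions.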
# [17] = qHTS of pediatric cancer cell lines to identify multiple opportunities for drug repurposing: Primary screen for A673 cells (AID 1347092); also: nearly all actives have a fitted effect of over 45% in size; also: potency is read from the fitted curve at half-maximal effect
# How it was run: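 A673 cells (500-1,000 cells/well) were treated 48 hours at 37 degrees C with compounds at 11-point (0.78 nM to 46 µM) or 8-point (0.59 nM to 46 µM) dilutions. Viability read by CellTiter-Glo luminescence; concentration-response curves fitted.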
# Chain of Atrial natriuretic peptide receptor 1 (Homo sapiens) (P16066 whole entry, looked up): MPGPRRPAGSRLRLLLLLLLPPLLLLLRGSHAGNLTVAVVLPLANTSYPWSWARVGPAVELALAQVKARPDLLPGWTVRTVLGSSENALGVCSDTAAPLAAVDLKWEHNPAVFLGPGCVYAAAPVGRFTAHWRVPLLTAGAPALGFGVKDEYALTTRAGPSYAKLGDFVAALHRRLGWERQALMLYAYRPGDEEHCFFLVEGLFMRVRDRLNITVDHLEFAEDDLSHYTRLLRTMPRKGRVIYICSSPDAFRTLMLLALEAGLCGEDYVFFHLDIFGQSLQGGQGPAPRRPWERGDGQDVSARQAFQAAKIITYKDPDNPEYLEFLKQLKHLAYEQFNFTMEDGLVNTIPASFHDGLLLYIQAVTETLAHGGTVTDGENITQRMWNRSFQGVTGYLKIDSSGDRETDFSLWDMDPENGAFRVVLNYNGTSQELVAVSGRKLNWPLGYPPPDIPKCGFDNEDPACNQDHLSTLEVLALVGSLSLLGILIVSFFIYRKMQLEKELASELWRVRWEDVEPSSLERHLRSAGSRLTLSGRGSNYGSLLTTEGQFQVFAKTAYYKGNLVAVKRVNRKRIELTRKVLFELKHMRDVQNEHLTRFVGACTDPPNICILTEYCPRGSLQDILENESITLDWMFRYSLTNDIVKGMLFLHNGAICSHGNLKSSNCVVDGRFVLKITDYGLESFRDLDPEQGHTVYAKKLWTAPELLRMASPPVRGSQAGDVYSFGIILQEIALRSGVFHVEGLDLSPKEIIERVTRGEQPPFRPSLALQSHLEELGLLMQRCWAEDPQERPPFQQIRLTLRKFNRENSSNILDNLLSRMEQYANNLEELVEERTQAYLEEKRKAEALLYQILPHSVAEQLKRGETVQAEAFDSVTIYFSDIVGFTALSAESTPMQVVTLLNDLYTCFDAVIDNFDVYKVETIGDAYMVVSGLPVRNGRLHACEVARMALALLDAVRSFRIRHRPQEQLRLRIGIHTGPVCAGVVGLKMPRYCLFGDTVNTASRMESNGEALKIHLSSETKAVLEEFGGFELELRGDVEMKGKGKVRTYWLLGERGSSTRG
# T1 sequence (P78324 whole entry, looked up, the tested form may be a part): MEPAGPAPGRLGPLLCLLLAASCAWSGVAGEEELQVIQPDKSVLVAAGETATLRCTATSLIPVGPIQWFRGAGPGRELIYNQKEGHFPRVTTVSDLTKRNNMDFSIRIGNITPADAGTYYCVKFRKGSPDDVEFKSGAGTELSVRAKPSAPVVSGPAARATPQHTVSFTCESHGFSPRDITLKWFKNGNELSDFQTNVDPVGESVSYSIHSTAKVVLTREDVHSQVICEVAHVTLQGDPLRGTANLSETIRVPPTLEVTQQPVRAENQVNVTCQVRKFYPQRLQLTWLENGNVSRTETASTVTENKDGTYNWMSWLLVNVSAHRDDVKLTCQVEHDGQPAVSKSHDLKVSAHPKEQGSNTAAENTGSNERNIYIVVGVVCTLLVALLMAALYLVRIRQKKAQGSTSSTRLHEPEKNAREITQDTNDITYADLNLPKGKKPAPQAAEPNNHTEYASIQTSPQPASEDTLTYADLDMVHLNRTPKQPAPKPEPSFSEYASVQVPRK
# T1 sequence (Q08722 whole entry, looked up, the tested form may be a part): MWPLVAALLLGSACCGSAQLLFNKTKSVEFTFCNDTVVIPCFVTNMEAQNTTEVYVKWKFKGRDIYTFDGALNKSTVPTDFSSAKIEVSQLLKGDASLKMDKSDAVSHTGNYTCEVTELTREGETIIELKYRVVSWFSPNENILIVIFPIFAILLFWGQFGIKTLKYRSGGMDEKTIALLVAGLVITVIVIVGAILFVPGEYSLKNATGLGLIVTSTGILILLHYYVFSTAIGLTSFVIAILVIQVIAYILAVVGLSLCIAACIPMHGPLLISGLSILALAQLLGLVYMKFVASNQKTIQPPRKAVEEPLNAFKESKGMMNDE
# Chain of Atrial natriuretic peptide receptor 2 (Homo sapiens) (P20594 whole entry, looked up): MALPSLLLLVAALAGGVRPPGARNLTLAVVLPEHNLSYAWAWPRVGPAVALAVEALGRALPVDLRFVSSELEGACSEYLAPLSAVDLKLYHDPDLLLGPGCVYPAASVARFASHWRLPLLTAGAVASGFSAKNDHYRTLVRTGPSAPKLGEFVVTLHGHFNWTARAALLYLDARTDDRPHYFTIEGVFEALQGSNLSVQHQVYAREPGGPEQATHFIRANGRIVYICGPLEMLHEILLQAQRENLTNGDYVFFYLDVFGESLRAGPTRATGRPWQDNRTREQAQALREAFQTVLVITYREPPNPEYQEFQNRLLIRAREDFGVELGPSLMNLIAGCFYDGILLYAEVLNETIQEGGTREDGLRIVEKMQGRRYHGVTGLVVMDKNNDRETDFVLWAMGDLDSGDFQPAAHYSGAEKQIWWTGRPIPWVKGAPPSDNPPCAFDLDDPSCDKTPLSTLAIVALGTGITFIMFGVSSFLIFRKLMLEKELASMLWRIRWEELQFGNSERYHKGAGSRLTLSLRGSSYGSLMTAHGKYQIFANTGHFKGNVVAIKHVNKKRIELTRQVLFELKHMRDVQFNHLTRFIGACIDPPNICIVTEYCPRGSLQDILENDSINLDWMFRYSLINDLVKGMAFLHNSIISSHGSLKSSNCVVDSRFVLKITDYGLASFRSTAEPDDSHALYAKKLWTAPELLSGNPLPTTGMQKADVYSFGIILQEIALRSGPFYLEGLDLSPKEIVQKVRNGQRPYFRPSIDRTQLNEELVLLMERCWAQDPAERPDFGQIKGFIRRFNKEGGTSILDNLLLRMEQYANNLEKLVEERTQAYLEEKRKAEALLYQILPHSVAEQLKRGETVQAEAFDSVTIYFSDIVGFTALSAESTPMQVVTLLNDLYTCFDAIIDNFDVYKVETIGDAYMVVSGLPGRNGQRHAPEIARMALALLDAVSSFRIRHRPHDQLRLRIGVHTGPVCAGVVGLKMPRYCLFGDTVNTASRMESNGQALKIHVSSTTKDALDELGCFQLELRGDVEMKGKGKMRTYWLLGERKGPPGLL
# Chain of Parathyroid hormone/parathyroid hormone-related peptide receptor (Homo sapiens) (Q03431 whole entry, looked up): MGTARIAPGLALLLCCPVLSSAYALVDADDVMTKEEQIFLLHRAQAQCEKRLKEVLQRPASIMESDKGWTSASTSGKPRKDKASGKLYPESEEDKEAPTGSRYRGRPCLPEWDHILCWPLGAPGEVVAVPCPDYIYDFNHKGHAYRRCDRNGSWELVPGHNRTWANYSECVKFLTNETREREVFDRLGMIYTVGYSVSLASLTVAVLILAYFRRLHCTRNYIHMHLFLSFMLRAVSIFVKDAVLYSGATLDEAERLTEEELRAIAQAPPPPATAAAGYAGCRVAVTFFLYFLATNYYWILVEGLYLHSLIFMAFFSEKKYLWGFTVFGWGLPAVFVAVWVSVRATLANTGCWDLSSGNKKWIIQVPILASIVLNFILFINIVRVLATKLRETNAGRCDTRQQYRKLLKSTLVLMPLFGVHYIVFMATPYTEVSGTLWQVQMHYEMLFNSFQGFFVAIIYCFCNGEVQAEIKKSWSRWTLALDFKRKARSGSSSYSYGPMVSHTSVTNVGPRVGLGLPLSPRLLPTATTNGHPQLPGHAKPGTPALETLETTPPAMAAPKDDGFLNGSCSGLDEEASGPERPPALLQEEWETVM
smiles,measurement,setting,value
NCC1OC(O[C@H]2[C@H](O)[C@@H](OC3C(O)C(N)CC(N)C3OC3OC(CO)C(O)C(O)C3N)O[C@@H]2CO)C(N)C(O)C1O (stereo partly specified),Potency,[1],inactive
same,Potency,[2],inactive
same,Potency,[3],inactive
same,Potency,[4],inactive
same,Potency,[5],inactive
same,outcome,[6],inactive
same,Potency,[7],inactive
same,Potency,[8],inactive
CCN(CC)CCCCNc1ncc2cc(-c3c(Cl)cccc3Cl)c(NC(=O)NC(C)(C)C)nc2n1,Potency,[9],16.4 µM (active)
same,Potency,[5],inactive
same,Potency,[7],inactive
CSc1nc(N)c2ncn([C@@H]3O[C@H](COP(=O)(O)OP(=O)(O)OP(=O)(O)O)[C@@H](O)[C@H]3O)c2n1,Potency,[1],inactive
same,Potency,[2],inactive
same,Potency,[3],inactive
same,Potency,[4],inactive
same,Potency,[5],inactive
same,outcome,[6],inactive
same,Potency,[7],inactive
same,Potency,[8],inactive
Nc1nc(Cl)nc2c1ncn2[C@@H]1O[C@H](COP(=O)(O)OP(=O)(O)OP(=O)(O)O)[C@@H](O)[C@H]1O,Potency,[1],inactive
same,Potency,[2],inactive
same,Potency,[3],inactive
same,Potency,[4],inactive
same,Potency,[5],inactive
same,outcome,[6],inactive
same,Potency,[7],inactive
same,Potency,[8],inactive
O=C(O)c1cc(O)c(O)c(O)c1,Potency,[9],inactive
same,Potency,[4],inactive
same,Potency,[10],inactive
same,Potency,[11],inactive
same,Potency,[12],inactive
same,Potency,[13],inactive
same,Potency,[14],inactive
same,Potency,[15],inactive
same,Potency,[16],inactive
CC(C(=O)O)c1ccc(C(=O)c2ccccc2)s1 (stereo unspecified),Potency,[9],inactive
same,Potency,[4],inactive
same,Potency,[10],inactive
same,Potency,[11],inactive
same,Potency,[17],inactive
same,Potency,[13],inactive
same,Potency,[14],inactive
same,Potency,[15],inactive
same,Potency,[16],inactive
S=c1[nH]c2ccccc2s1,Potency,[9],inactive
same,Potency,[4],inactive
same,Potency,[11],inactive
same,Potency,[12],inactive
same,Potency,[17],19.3 µM (active)
same,Potency,[14],inactive
same,Potency,[15],inactive
same,Potency,[16],inactive
c1ccc2sc(SSc3nc4ccccc4s3)nc2c1,Potency,[9],inactive
same,Potency,[4],inactive
same,Potency,[10],inactive
same,Potency,[11],inactive
same,Potency,[12],inactive
same,Potency,[13],inactive
same,Potency,[14],inactive
same,Potency,[15],inactive
same,Potency,[16],inactive
Nc1ccc(O)c([N+](=O)[O-])c1,Potency,[9],inactive
same,Potency,[4],inactive
same,Potency,[11],inactive
same,Potency,[12],inactive
same,Potency,[17],inactive
same,Potency,[14],inactive
same,Potency,[15],inactive
same,Potency,[16],inactive
COC(=O)C1=C(C)NC(C)=C(C(=O)OCC(C)=O)C1c1ccccc1[N+](=O)[O-] (stereo unspecified),Potency,[9],7.31 µM (active)
same,Potency,[4],inactive
same,Potency,[10],inactive
same,Potency,[13],13.3 µM (active)
same,Potency,[16],inactive
CNc1ncnc2c1ncn2[C@@H]1O[C@H](CO)[C@@H](O)[C@H]1O,Potency,[1],inactive
same,Potency,[2],inactive
same,Potency,[3],inactive
same,Potency,[4],inactive
same,Potency,[5],inactive
same,outcome,[6],inactive
same,Potency,[7],inactive
same,Potency,[8],inactive
NC(CCCP(=O)(O)O)C(=O)O (stereo unspecified),Potency,[1],inactive
same,Potency,[2],inactive
same,Potency,[3],inactive
same,Potency,[4],inactive
same,Potency,[5],inactive
same,outcome,[6],inactive
same,Potency,[7],inactive
same,Potency,[8],inactive
C=CC(C)=C[C@@]1(C)SC(=O)C(C)=C1O,Potency,[1],inactive
same,Potency,[2],inactive
same,Potency,[3],inactive
same,Potency,[4],inactive
same,Potency,[5],inactive
same,outcome,[6],inactive
same,Potency,[7],inactive
same,Potency,[8],inactive
Cc1c(Nc2ncccc2C(=O)O)cccc1C(F)(F)F,Potency,[9],inactive
same,Potency,[4],inactive
same,Potency,[10],inactive
same,Potency,[11],inactive
same,Potency,[12],inactive
same,Potency,[17],inactive
same,Potency,[13],21.1 µM (active)
same,Potency,[14],inactive
same,Potency,[16],inactive
CCN(CC)c1ncnc2c1ncn2[C@@H]1O[C@H](COP(=O)(O)OP(=O)(O)C(Br)(Br)P(=O)(O)O)[C@@H](O)[C@H]1O,Potency,[1],inactive
same,Potency,[2],inactive
same,Potency,[3],inactive
same,Potency,[4],inactive
same,Potency,[5],inactive
same,outcome,[6],inactive
same,Potency,[7],inactive
same,Potency,[8],inactive
Cc1ccc(O)c(-n2nc3ccccc3n2)c1,Potency,[9],inactive
same,Potency,[10],inactive
same,Potency,[11],inactive
same,Potency,[12],inactive
same,Potency,[17],inactive
same,Potency,[13],inactive
same,Potency,[14],inactive
same,Potency,[15],inactive
same,Potency,[16],inactive
CCCCCCOc1ccccc1C(N)=O,Potency,[9],18.4 µM (active)
same,Potency,[4],inactive
same,Potency,[10],inactive
same,Potency,[11],inactive
same,Potency,[12],inactive
same,Potency,[17],inactive
same,Potency,[14],inactive
same,Potency,[15],inactive
same,Potency,[16],inactive
Nc1ccc([N+](=O)[O-])cc1O,Potency,[9],inactive
same,Potency,[4],inactive
same,Potency,[11],0.001 µM (active)
same,Potency,[17],0.001 µM (active)
same,Potency,[13],0.001 µM (active)
same,Potency,[15],15.4 µM (active)
same,Potency,[16],inactive
CCCOC(=O)c1ccc(O)cc1,Potency,[9],inactive
same,Potency,[4],inactive
same,Potency,[10],inactive
same,Potency,[11],inactive
same,Potency,[12],inactive
same,Potency,[13],inactive
same,Potency,[14],inactive
same,Potency,[15],inactive
same,Potency,[16],inactive
CCOC(=O)c1ccccc1O,Potency,[9],inactive
same,Potency,[4],inactive
same,Potency,[10],inactive
same,Potency,[11],inactive
same,Potency,[12],inactive
same,Potency,[17],0.001 µM (active)
same,Potency,[13],inactive
same,Potency,[14],inactive
same,Potency,[15],inactive
same,Potency,[16],inactive
C#CC1(O)CC[C@H]2[C@@H]3CCC4=CCCC[C@@H]4[C@H]3CC[C@@]21C (stereo partly specified),Potency,[9],inactive
same,Potency,[4],inactive
same,Potency,[10],inactive
same,Potency,[12],inactive
same,Potency,[14],inactive
same,Potency,[15],inactive
